Compound activity: PubChem, several laboratories
An excerpt weighted towards active compounds, which were near 2% of everything screened.
Mcl1 Noxa PPI = Mcl-1/Noxa binding inhibitors, primary screen, biochemical, TR-FRET, 1536-well; Induced myeloid leukemia cell differentiation protein Mcl-1 (Homo sapiens), Q07820; TR-FRET Mcl-1/Noxa peptide binding, 2 h; 220,000 tested, 1.5% active; inhibition, % at 21.7 µM;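 active = compounds that cut the protein-peptide binding signal by more than 50% relative to plate controls in a single-dose test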;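 note: His-tagged Mcl-1 with rhodamine Noxa BH3 peptide and terbium anti-His antibody; 0% = Mcl-1 plus Noxa peptide wells and 100% = peptide-only wells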
Target sequence (Q07820 whole entry, looked up): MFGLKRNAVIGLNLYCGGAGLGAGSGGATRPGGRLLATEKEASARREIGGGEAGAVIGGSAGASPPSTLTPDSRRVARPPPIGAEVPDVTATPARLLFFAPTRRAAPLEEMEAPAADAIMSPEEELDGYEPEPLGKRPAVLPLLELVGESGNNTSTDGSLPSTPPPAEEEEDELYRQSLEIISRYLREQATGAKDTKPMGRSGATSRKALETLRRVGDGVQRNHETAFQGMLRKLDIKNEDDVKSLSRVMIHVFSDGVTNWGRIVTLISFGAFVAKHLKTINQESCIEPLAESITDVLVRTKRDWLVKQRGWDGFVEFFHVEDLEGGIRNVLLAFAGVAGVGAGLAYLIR
MCL1 BIM primary = inhibitors of MCL1 binding to BIM-BH3, primary screen, biochemical, fluorescence polarization | Induced myeloid leukemia cell differentiation protein Mcl-1 (Homo sapiens), Q07820 | GST-MCL1 / FITC-Bim-BH3 fluorescence polarization | inhibition, % at 10.9 µM | 320,000 tested, 0.68% active | AID 2057, 2009;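 active = inhibition above the mean inhibition of all tested compounds plus 3 SD, set per campaign, cut at about 40% in these data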;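 note: 0% = DMSO wells and 100% = unlabeled Bim-BH3 peptide control; higher means more loss of mP so more displacement of Bim peptide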
Mcl1-Bid inh = Mcl-1/Bid binding inhibitors, primary screen, biochemical, TR-FRET, 1536-well | Induced myeloid leukemia cell differentiation protein Mcl-1 (Homo sapiens), Q07820 | TR-FRET Mcl-1/Bid-Dy647 peptide binding | AID 1021, 2008 | inhibition, % at 21.7 µM | 220,000 tested, 0.97% active;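 active = compounds that cut the binding signal by more than half at the single screening dose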;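 note: His-tagged Mcl-1 with europium anti-His antibody binding Bid BH3 peptide; 0% = Mcl-1 plus peptide wells and 100% = peptide-only wells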
Bim-Mcl-1 = inhibitors of Bim peptide binding to Mcl-1, primary screen, biochemical, bead-based flow cytometry, multiplex. Induced myeloid leukemia cell differentiation protein Mcl-1 (Homo sapiens), Q07820. Bim peptide-Mcl-1 binding. inhibition, % at 10 µM. 190,000 tested, 0.1% active; in the data active = inhibition above about 40%;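 note: 0% = no compound tracer wells and 100% = peptide blocker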
An asterisk follows results filed as active; nt = no result given.

SMILES | Mcl1 Noxa PPI | MCL1 BIM primary | Mcl1-Bid inh | Bim-Mcl-1
CCOC(=O)C1CCN(C(=O)c2ccc(Cl)c(S(=O)(=O)N3CCOCC3)c2)CC1 | 9.7 | -6.9 | -11.2 | -5.0
CCOC(=O)C1CCN(C(=O)c2cc(S(=O)(=O)N3CCOCC3)c(Cl)cc2Cl)CC1 | -7.1 | 9.2 | 95.3* | -6.0
CC(Cc1ccccc1)NC(=O)CN1C(=O)c2ccccc2S1(=O)=O (stereo unspecified) | nt | 8.9 | nt | nt
O=C(N=Nc1c(O)n(Cc2ccccc2)c2ccccc12)c1cc2ccccc2cc1O | 85.1* | 24.0 | 56.1* | 4.0
COc1ccc(C2C=C(c3ccccc3)Nc3nc(CCCO)nn32)cc1 (stereo unspecified) | 5.1 | 30.1 | -20.6 | -4.0
Cc1ccc(NC(=O)CN2C(=O)/C(=C3\SC(=S)N(C4CCS(=O)(=O)C4)C3=O)c3ccccc32)cc1 (stereo unspecified) | 75.3* | nt | 99.8* | 0.0
Nc1c(S(=O)(=O)c2cccc(Cl)c2)c2nc3ccccc3nc2n1/N=C/c1ccc(O)c(O)c1 | 63.5* | 13.1 | -12.1 | 13.0
Cc1ccc(C)n1-c1cccc(C(=O)O)c1 | 98.9* | 70.7* | 88.4* | 13.0
CCc1nn2cc(C(=O)c3cc(Cl)ccc3O)cnc2c1-c1ccc(F)cc1 | -5.7 | 2.9 | -45.3 | -9.0
O=c1cc(O)c2sc(Nc3ccc(Cl)c(F)c3)nc2[nH]1 | 51.0* | -40.4 | -179.9 | nt
COc1ccc(C(C)=O)cc1Cn1c(=O)cc(C)[nH]c1=O | nt | 2.0 | nt | nt
CCn1cc(C(=O)O)c(=O)c2cc(F)c(N/N=C/c3ccccc3[N+](=O)[O-])cc21 | 55.1* | -2.4 | 62.0* | 8.0
C=CCn1c(C)csc1=Nc1ccc(C(=O)O)cc1 | 30.3 | 3.2 | -31.4 | -1.0
Cc1ccc(-n2cccc2/C=C2/C(=N)N3C(=NC2=O)SN=C3S(C)(=O)=O)cc1Cl | 115.9* | 13.7 | 96.8* | 12.0
COc1ccccc1CNC(=O)CC(NS(=O)(=O)c1ccc(C)cc1)c1ccco1 (stereo unspecified) | 18.7 | 6.7 | 92.2* | 0.0
COCCCn1c(=NC(C)=O)c(C#N)cc2c(=O)n3cccc(C)c3nc21 | 6.9 | 26.2 | -25.5 | nt
Cn1c(=Nc2ccccc2)sc2ccccc21 | -4.2 | -7.2 | -1.3 | -5.0
CCN=c1scc(C)n1/N=C/c1cc(Br)c(O)c(Br)c1 | 72.7* | 11.7 | -3.6 | -1.0
CCn1c(CN2CCN(C(c3ccccc3)c3ccccc3)CC2)nc2c1c(=O)n(C)c(=O)n2C | nt | 0.4 | nt | nt
Cc1cccc(NC(=O)CN2C(=O)S/C(=C\c3ccc(O)c([N+](=O)[O-])c3)C2=O)c1 | 21.2 | 0.4 | -43.0 | 1.0
COc1cc2cc3c(N)c(C(=O)Nc4sc(C)c(C)c4C#N)sc3nc2cc1OC | 98.1* | 13.9 | 66.4* | 5.0
CCOC(=O)N1CCN(C(=O)COC(=O)Cc2ccc(Cl)cc2)CC1 | nt | 2.0 | nt | nt
COc1ccc(NN=Nc2nc3c([nH]2)c(=O)n(C)c(=O)n3C)cc1 | 67.4* | 7.1 | 5.5 | nt
O=C(O)c1ccc(Nc2nc(-c3cc4ccccc4oc3=O)cs2)cc1O | 97.2* | nt | -87.3 | 0.0
CC1=Nc2ccccc2/C1=C\c1nc(-c2ccccc2)oc1O | 10.7 | -18.8 | -23.3 | 0.0
SMILES | Mcl1 Noxa PPI | MCL1 BIM primary | Mcl1-Bid inh | Bim-Mcl-1
CC1CN(CC(=O)Nc2cc(S(=O)(=O)N3CCCC3)ccc2Cl)CC(C)O1 (stereo unspecified) | 22.3 | 1.9 | 3.1 | -4.0
CC1(C)Cc2c(c(-c3ccco3)nc3sc4c(NCCO)ncnc4c23)CO1 | 54.5* | 0.7 | 6.2 | 3.0
Cc1ccc2cc3c(N)c(C(=O)N4CC(=O)Nc5ccccc54)sc3nc2c1 | 58.5* | -19.1 | 7.8 | 0.0
O=C(CNC(=O)C1(c2ccccc2)CC1)Nc1ccc(F)c(F)c1 | nt | -14.0 | nt | nt
O=C(N/N=C/c1sc2ccccc2c1O)c1cccc2ccccc12 | -13.3 | -40.0 | -33.8 | -6.0
O=C(CN1C(=O)NC2(CCCC2)C1=O)Nc1cc(S(=O)(=O)N2CCOCC2)ccc1OCC(F)(F)F | nt | -21.7 | nt | nt
Cn1cc(Br)c(NC(=O)/C=C/C(=O)O)n1 | 66.7* | -1.2 | 17.6 | nt
Nc1ccc(-c2cnc[nH]2)cc1[N+](=O)[O-] | 16.4 | 4.7 | -68.3 | nt
COCCn1c(N)c(C(=O)NCC2CCCO2)c2nc3ccccc3nc21 (stereo unspecified) | 10.8 | 9.3 | -50.9 | 0.0
COc1cccc2c(SCC(=O)N/N=C/c3ccccc3)cc(C)nc12 | 12.8 | 0.3 | 1.3 | 16.0
C#Cc1ccc([C@H]2C=C(C(=O)O)O[C@@H](OCc3ccc(CO)cc3)C2)cc1 | 7.1 | -0.8 | 50.6* | -2.0
